Source: PubChem BioAssay AID1490 (National Center for Advancing Translational Sciences (NCATS), 2009)
“And” between values parts separate entries of the source, which are not always exact repeats. Equal values may be shown once. In all, about 310,000 compounds went through this assay and about 11,000 (3.5%) were called active. Roughly 4% stayed inconclusive and do not appear here. Only a selection was taken, and actives are over-represented in it overall. Unmarked numbers belong to inactive results. Calls come from the whole dose curve; as a rule, active = well fitted inhibition curve with a large enough effect; inconclusive = small, poorly fitted or top-dose-only effect, or another doubt; inactive = no such curve, though single readings can be large or run the other way.

Target: 4'-phosphopantetheinyl transferase ffp (Bacillus subtilis) (UniProt Q9F4F7)
Test: qHTS Assay for Inhibitors of Bacillus subtilis Sfp phosphopantetheinyl transferase (PPTase);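 note: the enzyme is Sfp with the accession as filed and its product quenches rhodamine fluorescence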;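 for largest response in the series, negative = inhibition: 0% = enzyme reaction without inhibitor and -100% = no enzyme wells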
Conditions: Biochemical Sfp PPTase activity
Procedure, shortened: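 Buffer: 50 mM Hepes-Na pH 7.6, 10 mM MgCl2, 0.01% Nonidet P-40, 0.01% BSA. Enzyme 15 nM, pre-exposed to compound 15 min; substrates then added and fluorescence change tracked over 30 min.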
Potency is the fitted concentration of half-maximal effect.

Q: With O=C(NCCNc1ccc([N+](=O)[O-])cc1Cl)c1ccccc1F as the molecule, how does the largest response in the series, negative = inhibition read?
A: The largest response in the series, negative = inhibition was 13.9%.

Q: Which largest response in the series, negative = inhibition does the source give for COc1ccc(CNC(=O)C(c2ccc(O)cc2)N(Cc2ccco2)C(=O)c2snc(C(N)=O)c2N)cc1 (stereo not given) here?
A: The largest response in the series, negative = inhibition was 8.78%.

Q: Which largest response in the series, negative = inhibition does the source give for O=C(O)c1cccc(S(=O)(=O)Nc2ccc(O)cc2Sc2nc3ccccc3s2)c1 here?
A: Its largest response in the series, negative = inhibition is -29.2%.

Q: With COc1ccc(CNC(=O)C2CCN(S(=O)(=O)c3ccc(SC)cc3)CC2)cc1 as the molecule, how does the largest response in the series, negative = inhibition read?
A: The largest response in the series, negative = inhibition was 8.97%.

Q: COC(=O)c1c(NC(=O)COc2ccc(Cl)cc2Cl)sc2c1CC(C)(C)NC2(C)C was tested. Which largest response in the series, negative = inhibition did it give?
A: The largest response in the series, negative = inhibition was -6.17%.

Q: For COc1ccc(N2CCN(C(=O)c3ccc(N4CCCCS4(=O)=O)cc3)CC2)cc1, which largest response in the series, negative = inhibition is on record?
A: Its largest response in the series, negative = inhibition is 1.49%.

Q: With Cc1cc(=O)cc(C)[nH]1 as the molecule, how does the largest response in the series, negative = inhibition read?
A: The largest response in the series, negative = inhibition was 15%.

Q: How did the Potency turn out when COc1ncnc2c1N=C1CC(C)(C)CC(N)=C1S2 was run?
A: The Potency was 44.7 µM (active).

Q: With COc1ccc(-n2c(=S)[nH]c3sc4c(c3c2=O)CCc2ccccc2-4)cc1 as the molecule, how does the Potency read?
A: The Potency was 17.8 µM (active).

Q: For COc1ccc(C(=O)NC2CCN(C(=O)Nc3ccc(F)cc3)CC2)cc1, which largest response in the series, negative = inhibition is on record?
A: Its largest response in the series, negative = inhibition is -6.23%.

Q: O=C(COc1nsnc1N1CCOCC1)Nc1ccccc1Cl was tested. Which largest response in the series, negative = inhibition did it give?
A: Its largest response in the series, negative = inhibition is 10.1%.

Q: Which largest response in the series, negative = inhibition does the source give for CCCn1nnnc1NCc1ccc(OC)cc1 here?
A: Its largest response in the series, negative = inhibition is 10.3%.

Q: CCOC(=O)Cc1csc(NC(=O)CSc2nc(C)cc(=O)[nH]2)n1 was tested. Which Potency did it give?
A: The Potency was 17.8 µM (active).

Q: O=c1oc2ccccc2cc1-c1cn(-c2ccccc2)c(=S)[nH]1 was tested. Which Potency did it give?
A: Its Potency is 35.5 µM (active).

Q: How did the largest response in the series, negative = inhibition turn out when O=C(NCCc1ccc(Cl)cc1)c1cccc(N2CCCC2=O)c1 was run?
A: The largest response in the series, negative = inhibition was 4.32%.

Q: With CC1(C)SC2c3ccccc3C(=O)N2[C@@H]1C(=O)NCc1ccco1 (stereo not given in full) as the molecule, how does the largest response in the series, negative = inhibition read?
A: Its largest response in the series, negative = inhibition is -10.3%.

Q: For C[C@]12CC[C@@H]3C(=CCc4cc(O)ccc43)[C@@H]1CCC2=O, which largest response in the series, negative = inhibition is on record?
A: Its largest response in the series, negative = inhibition is -11.9%.

Q: For CCOC(=O)c1c(NC(=S)NC(=O)c2ccco2)sc2c1CCCC2, which largest response in the series, negative = inhibition is on record?
A: The largest response in the series, negative = inhibition was -0.0002%.

Q: For COc1cc(Cl)ccc1OCc1cc(C(=O)N(C)CCc2c(C)n[nH]c2C)no1, which largest response in the series, negative = inhibition is on record?
A: The largest response in the series, negative = inhibition was 11.4%.

Q: Which Potency does the source give for O=[N+]([O-])c1ccc(N2CCN(c3ccc(O)cc3)CC2)c(Cl)c1 here?
A: The Potency was 50.1 µM (active).

Q: Which largest response in the series, negative = inhibition does the source give for Cc1ccc(S(=O)(=O)NCCC(=O)Nc2cccc(S(N)(=O)=O)c2)cc1C here?
A: Its largest response in the series, negative = inhibition is -1.6%.

Q: With O=C(Cn1c[n+](CC(=O)c2ccc([N+](=O)[O-])cc2)cn1)c1ccc([N+](=O)[O-])cc1 as the molecule, how does the Potency read?
A: Its Potency is 56.2 µM (active) and 44.7 µM (active).

Q: For O=C(NC1CCCC1)c1cc(-c2ccccc2)on1, which largest response in the series, negative = inhibition is on record?
A: The largest response in the series, negative = inhibition was 11.2%.

Q: O=C(c1cccc(C(=O)N2CCN(c3ccc(F)cc3)CC2)c1)N1CCN(c2ccc(F)cc2)CC1 was tested. Which largest response in the series, negative = inhibition did it give?
A: The largest response in the series, negative = inhibition was -15.2%.

Q: How did the largest response in the series, negative = inhibition turn out when CC(=O)Nc1c2c(nn1-c1cccc(C)c1)CSC2 was run?
A: Its largest response in the series, negative = inhibition is 15.2%.

Q: With CCCN1CC=C2C(C#N)=C(N)C(C#N)(C#N)C(c3cc(OC)ccc3OC)C2C1 (stereo not given) as the molecule, how does the largest response in the series, negative = inhibition read?
A: The largest response in the series, negative = inhibition was -12.4%.

Q: How did the Potency turn out when CCN(CC)S(=O)(=O)c1cccc(-c2n[nH]c(=S)n2/N=C/c2ccc(C(=O)OC)cc2)c1 was run?
A: The Potency was 50.1 µM (active).

Q: With CCc1ccc2nc(N(CCCN(C)C)C(=O)c3ccc4c(c3)OCCO4)sc2c1 as the molecule, how does the largest response in the series, negative = inhibition read?
A: The largest response in the series, negative = inhibition was -7.75%.

Q: With O=S(=O)(NC1CC2CCC1C2)c1ccc(Cl)cc1 (stereo not given) as the molecule, how does the largest response in the series, negative = inhibition read?
A: Its largest response in the series, negative = inhibition is 6.14%.

Q: Which largest response in the series, negative = inhibition does the source give for Nc1ncn(C2OC(CO)C(O)C2O)c(=O)n1 (stereo not given) here?
A: The largest response in the series, negative = inhibition was 21.6%.

Q: For O=C(COC(=O)Cc1ccc(F)cc1)Nc1cc(S(=O)(=O)N2CCOCC2)ccc1N1CCCC1, which largest response in the series, negative = inhibition is on record?
A: Its largest response in the series, negative = inhibition is 11.4%.

Q: With CCOc1ccc(CNC(=O)CCC(=O)N2CCSc3ccccc32)cc1 as the molecule, how does the largest response in the series, negative = inhibition read?
A: The largest response in the series, negative = inhibition was 11.6%.

Q: With Cc1ccc(-n2c(SCC(=O)NCCC3=CCCCC3)nc3n[nH]c(C)c3c2=N)cc1Cl as the molecule, how does the largest response in the series, negative = inhibition read?
A: The largest response in the series, negative = inhibition was 14.5%.

Q: How did the Potency turn out when COc1ccc(-c2oc3ncn(Cc4ccco4)c(=N)c3c2-c2ccc(OC)cc2)cc1 was run?
A: The Potency was 39.8 µM (active).

Q: CCOC(=O)N1CC=C2C(C#N)=C(N)C(C#N)(C#N)[C@H](c3cccs3)[C@H]2C1 was tested. Which largest response in the series, negative = inhibition did it give?
A: The largest response in the series, negative = inhibition was -5.72%.

Q: How did the largest response in the series, negative = inhibition turn out when O=C(NNS(=O)(=O)c1ccc([N+](=O)[O-])cc1)C1CCCCC1 was run?
A: Its largest response in the series, negative = inhibition is 5.3%.

Q: For CCN(CC)/[N+]([O-])=N/Oc1cc(O/[N+]([O-])=N/N2CCCC2CO)c([N+](=O)[O-])cc1[N+](=O)[O-] (stereo not given), which largest response in the series, negative = inhibition is on record?
A: The largest response in the series, negative = inhibition was -6.67%.

Q: COc1cc(NC(=O)c2ccccc2)c(OC)cc1NC(=O)Cc1ccccc1 was tested. Which largest response in the series, negative = inhibition did it give?
A: The largest response in the series, negative = inhibition was -10.9%.

Q: With O=C(N/N=C/c1ccccn1)c1cccnc1 as the molecule, how does the Potency read?
A: Its Potency is 2 µM (active).

Q: For Cc1ccc(/C=C(\C#N)C(=O)Nc2cccc3ncccc23)o1, which Potency is on record?
A: The Potency was 8.91 µM (active).

Q: Which largest response in the series, negative = inhibition does the source give for Cc1nonc1NC(=O)c1oc2ccccc2c1C here?
A: The largest response in the series, negative = inhibition was -2.27%.

Q: With COC(=O)c1ccc(NC(=O)CSc2nnc(CNc3ccc(OC)cc3)n2C)cc1 as the molecule, how does the largest response in the series, negative = inhibition read?
A: The largest response in the series, negative = inhibition was 7.16%.

Q: Which Potency does the source give for O=C1NC(c2ccncc2)Nc2sc3c(c21)CCCC3 (stereo not given) here?
A: The Potency was 35.5 µM (active).

Q: Cc1c(CC(=O)NCC(=O)NCC(=O)O)c(=O)oc2cc3oc4c(c3cc12)CCCC4 was tested. Which largest response in the series, negative = inhibition did it give?
A: Its largest response in the series, negative = inhibition is -20.1%.

Q: How did the largest response in the series, negative = inhibition turn out when CC1C(=O)C(C)C(c2ccc(O)cc2)NC1c1ccc(O)cc1 (stereo not given) was run?
A: Its largest response in the series, negative = inhibition is 4.83%.

Q: Which largest response in the series, negative = inhibition does the source give for CN(C)c1ccc(-c2nnc(-c3cccnc3)o2)cc1 here?
A: The largest response in the series, negative = inhibition was 7.75%.

Q: For O=C(CCC1CCCC1)N=C1SC2CS(=O)(=O)CC2N1Cc1ccccc1 (stereo not given), which largest response in the series, negative = inhibition is on record?
A: The largest response in the series, negative = inhibition was 11.9%.

Q: Which largest response in the series, negative = inhibition does the source give for COc1ccc(C2/C(=C(/O)c3ccc(OC(C)C)cc3)C(=O)C(=O)N2CCCN2CCOCC2)cc1 (stereo not given) here?
A: Its largest response in the series, negative = inhibition is -22.3%.

Q: Cc1ccc(NS(=O)(=O)c2ccc(-c3ccc(=O)[nH]n3)o2)c(C)c1 was tested. Which largest response in the series, negative = inhibition did it give?
A: The largest response in the series, negative = inhibition was 23.5%.

Q: CCN(CC)S(=O)(=O)c1ccc(N2CCN(C)CC2)c(NC(=O)Nc2ccccc2F)c1 was tested. Which largest response in the series, negative = inhibition did it give?
A: The largest response in the series, negative = inhibition was 9.85%.

Q: COc1ccc(C(=O)CSc2n[nH]c(N)n2)cc1 was tested. Which Potency did it give?
A: The Potency was 56.2 µM (active).

Q: How did the largest response in the series, negative = inhibition turn out when COc1cc(C2NC(=O)NC(c3ccccc3)=C2C(C)=O)c(Br)cc1OCC(N)=O (stereo not given) was run?
A: The largest response in the series, negative = inhibition was 18.5%.

Q: Which largest response in the series, negative = inhibition does the source give for CCCc1cc(=O)oc2c(C)c(OCC(=O)Nc3ccccn3)ccc12 here?
A: Its largest response in the series, negative = inhibition is -8.94%.

Q: O=C(c1ccc(F)cc1)N1CCCC(C(=O)N2CCCCC2)C1 (stereo not given) was tested. Which largest response in the series, negative = inhibition did it give?
A: The largest response in the series, negative = inhibition was 1.26%.

Q: Cc1cc(NCc2cccnc2)no1 was tested. Which largest response in the series, negative = inhibition did it give?
A: The largest response in the series, negative = inhibition was 1.54%.

Q: How did the largest response in the series, negative = inhibition turn out when O=C(N/N=C/c1ccc([N+](=O)[O-])o1)c1cccc(S(=O)(=O)N2CCOCC2)c1 was run?
A: The largest response in the series, negative = inhibition was -9.66%.

Q: For Cc1cccc(OP(=O)(Nc2c(C)n(C)n(-c3ccccc3)c2=O)Oc2cccc(C)c2)c1, which largest response in the series, negative = inhibition is on record?
A: The largest response in the series, negative = inhibition was 2%.

Q: How did the largest response in the series, negative = inhibition turn out when C=C1C(=CC=C2CCC[C@@]3(C)[C@@H]2CC[C@H]3[C@H](C)CCCC(C)C)C[C@@H](O)C[C@@H]1O was run?
A: Its largest response in the series, negative = inhibition is 3.54%.

Q: CCCCC/C=C\C[C@H](O)/C=C/C=C/C=C/[C@@H](O)CCCC(=O)O was tested. Which largest response in the series, negative = inhibition did it give?
A: The largest response in the series, negative = inhibition was 6.53%.

Q: With CC(C)(C)NCCCOc1ccc(Cl)cc1C(C)(C)C as the molecule, how does the Potency read?
A: The Potency was 50.1 µM (active).

Q: Cc1noc(C)c1-c1cc(NCc2cccnc2)ncn1 was tested. Which largest response in the series, negative = inhibition did it give?
A: The largest response in the series, negative = inhibition was -20.7%.

Q: Which largest response in the series, negative = inhibition does the source give for CC[C@@]12C=C(/C=C/c3ccccc3)[C@](CC)(C1)[C@H](c1ccccc1)CC2=O here?
A: The largest response in the series, negative = inhibition was -22.6%.

Q: How did the largest response in the series, negative = inhibition turn out when CC(=O)c1ccc(NC(=O)Nc2ccc([N+](=O)[O-])cc2C)cc1 was run?
A: Its largest response in the series, negative = inhibition is 10.3%.

Q: COc1ccccc1CCNC(=O)C1CCN(C(=O)/C=C/c2ccccc2)CC1 was tested. Which largest response in the series, negative = inhibition did it give?
A: The largest response in the series, negative = inhibition was -8.37%.

Q: For O=C(Nc1sc2c(c1-c1nc3ccccc3[nH]1)CCCC2)C1CC1, which largest response in the series, negative = inhibition is on record?
A: The largest response in the series, negative = inhibition was 11.4%.
